Assay [1] relates to PRMT1 (protein arginine N-methyltransferase 1). Description: small molecules binding arginine methyltransferase PRMT1 – biochemical, small-molecule microarray, 635 nm fluorescence, primary screen (AID 1088).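 Further: binding of Prmt1 protein to compounds spotted on small-molecule microarray slides.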 The note with it: higher = more signal.
Assay [2] can be described thus: growth effects on S. cerevisiae YJM789 – YJM789 clinical isolate, OD600, 24 h, basal, primary screen (AID 1089).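 Further: growth of clinical yeast isolate S. cerevisiae YJM 789 seeded 1000 cells per well; test concentration not given here.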 The note with it: higher = more signal, called active from +8 up or from −8 down.
Assay [3] can be described thus: S. pombe growth modifiers, basal conditions – strain 972, OD600, 24 h, no modulator, primary screen (AID 1090).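 Further: basal condition with compound alone and no growth modifier present; test concentration not given here.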 The conditions noted are these: S. pombe 972 growth, higher = more signal, called active from +8 up or from −8 down.
Assay [4] in a line: budding yeast growth modifiers under rapamycin – strain BY4716, OD600, 96 h, primary screen (AID 1091). Further: test concentration not given here. The conditions noted are these: S. cerevisiae BY4716 + rapamycin, higher = more signal, called active from +8 up or from −8 down.
Assay [5] deals with Torsin-1A-interacting protein 2 (Homo sapiens) (UniProt Q8NFQ8). Description: small molecules binding lysate-expressed LULL1 – cell lysate, human LULL1 lysate, 635/667 nm fluorescence, primary screen (AID 1092).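 Further: probe is lysate of COS7 cells overexpressing human LULL1; score merges per-feature 667 nm fluorescence with signal-to-noise.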 The conditions noted are these: small-molecule microarray, hLULL1 lysate binding, 635 nm fluorescence; higher = more signal.
The nature of assay [6]: optical density change of DRC41 E. coli – strain DRC41, OD650, 24 h, E. coli filamentation project, primary screen (AID 1093).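 Further: MC1000 strain lacking acrAB efflux and sulA so SOS filamentation is blocked; test concentration not given here.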 The conditions noted are these: E. coli DRC41 growth, higher = more signal, called active from +8 up or from −8 down.
A short description of assay [7]: probe aLefty2 binding to arrayed compounds – biochemical, biotinylated probe, 635/667 nm fluorescence, primary screen (AID 1094).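 Further: score merges spot fluorescence near 667 nm with spot signal-to-noise ratio.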 The conditions noted are these: small-molecule microarray, higher = more signal.
The subject of assay [8] is Noggin (protein binding on small-molecule microarray). Briefly: small molecules binding Noggin protein – biochemical, 635/667 nm fluorescence, primary screen (AID 1095).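 Further: score merges 667 nm feature fluorescence with signal to noise over triplicate slides.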 The note with it: 635 nm fluorescence, higher = more signal.
In assay [9] the target is Neurogenic locus notch homolog protein 3 (Homo sapiens) (UniProt Q9UM47). Description: small molecules binding NOTCH3 protein – biochemical, 635/667 nm fluorescence, primary screen (AID 1096). The note with it: small-molecule microarray, 635 nm fluorescence, higher = more signal.
Assay [10] can be described thus: probe aEGFR binding to arrayed compounds – biochemical, biotinylated probe, 635/667 nm fluorescence, primary screen (AID 1097).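 Further: probe is a biotinylated anti-EGFR antibody binding compounds printed on slides; score combines fluorescence near 667 nm and signal to noise of each spot.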 The conditions noted are these: small-molecule microarray, higher = more signal.

Activity calls are given as the source filed them.

Chain of Neurogenic locus notch homolog protein 3 (Homo sapiens) (Q9UM47 whole entry, looked up): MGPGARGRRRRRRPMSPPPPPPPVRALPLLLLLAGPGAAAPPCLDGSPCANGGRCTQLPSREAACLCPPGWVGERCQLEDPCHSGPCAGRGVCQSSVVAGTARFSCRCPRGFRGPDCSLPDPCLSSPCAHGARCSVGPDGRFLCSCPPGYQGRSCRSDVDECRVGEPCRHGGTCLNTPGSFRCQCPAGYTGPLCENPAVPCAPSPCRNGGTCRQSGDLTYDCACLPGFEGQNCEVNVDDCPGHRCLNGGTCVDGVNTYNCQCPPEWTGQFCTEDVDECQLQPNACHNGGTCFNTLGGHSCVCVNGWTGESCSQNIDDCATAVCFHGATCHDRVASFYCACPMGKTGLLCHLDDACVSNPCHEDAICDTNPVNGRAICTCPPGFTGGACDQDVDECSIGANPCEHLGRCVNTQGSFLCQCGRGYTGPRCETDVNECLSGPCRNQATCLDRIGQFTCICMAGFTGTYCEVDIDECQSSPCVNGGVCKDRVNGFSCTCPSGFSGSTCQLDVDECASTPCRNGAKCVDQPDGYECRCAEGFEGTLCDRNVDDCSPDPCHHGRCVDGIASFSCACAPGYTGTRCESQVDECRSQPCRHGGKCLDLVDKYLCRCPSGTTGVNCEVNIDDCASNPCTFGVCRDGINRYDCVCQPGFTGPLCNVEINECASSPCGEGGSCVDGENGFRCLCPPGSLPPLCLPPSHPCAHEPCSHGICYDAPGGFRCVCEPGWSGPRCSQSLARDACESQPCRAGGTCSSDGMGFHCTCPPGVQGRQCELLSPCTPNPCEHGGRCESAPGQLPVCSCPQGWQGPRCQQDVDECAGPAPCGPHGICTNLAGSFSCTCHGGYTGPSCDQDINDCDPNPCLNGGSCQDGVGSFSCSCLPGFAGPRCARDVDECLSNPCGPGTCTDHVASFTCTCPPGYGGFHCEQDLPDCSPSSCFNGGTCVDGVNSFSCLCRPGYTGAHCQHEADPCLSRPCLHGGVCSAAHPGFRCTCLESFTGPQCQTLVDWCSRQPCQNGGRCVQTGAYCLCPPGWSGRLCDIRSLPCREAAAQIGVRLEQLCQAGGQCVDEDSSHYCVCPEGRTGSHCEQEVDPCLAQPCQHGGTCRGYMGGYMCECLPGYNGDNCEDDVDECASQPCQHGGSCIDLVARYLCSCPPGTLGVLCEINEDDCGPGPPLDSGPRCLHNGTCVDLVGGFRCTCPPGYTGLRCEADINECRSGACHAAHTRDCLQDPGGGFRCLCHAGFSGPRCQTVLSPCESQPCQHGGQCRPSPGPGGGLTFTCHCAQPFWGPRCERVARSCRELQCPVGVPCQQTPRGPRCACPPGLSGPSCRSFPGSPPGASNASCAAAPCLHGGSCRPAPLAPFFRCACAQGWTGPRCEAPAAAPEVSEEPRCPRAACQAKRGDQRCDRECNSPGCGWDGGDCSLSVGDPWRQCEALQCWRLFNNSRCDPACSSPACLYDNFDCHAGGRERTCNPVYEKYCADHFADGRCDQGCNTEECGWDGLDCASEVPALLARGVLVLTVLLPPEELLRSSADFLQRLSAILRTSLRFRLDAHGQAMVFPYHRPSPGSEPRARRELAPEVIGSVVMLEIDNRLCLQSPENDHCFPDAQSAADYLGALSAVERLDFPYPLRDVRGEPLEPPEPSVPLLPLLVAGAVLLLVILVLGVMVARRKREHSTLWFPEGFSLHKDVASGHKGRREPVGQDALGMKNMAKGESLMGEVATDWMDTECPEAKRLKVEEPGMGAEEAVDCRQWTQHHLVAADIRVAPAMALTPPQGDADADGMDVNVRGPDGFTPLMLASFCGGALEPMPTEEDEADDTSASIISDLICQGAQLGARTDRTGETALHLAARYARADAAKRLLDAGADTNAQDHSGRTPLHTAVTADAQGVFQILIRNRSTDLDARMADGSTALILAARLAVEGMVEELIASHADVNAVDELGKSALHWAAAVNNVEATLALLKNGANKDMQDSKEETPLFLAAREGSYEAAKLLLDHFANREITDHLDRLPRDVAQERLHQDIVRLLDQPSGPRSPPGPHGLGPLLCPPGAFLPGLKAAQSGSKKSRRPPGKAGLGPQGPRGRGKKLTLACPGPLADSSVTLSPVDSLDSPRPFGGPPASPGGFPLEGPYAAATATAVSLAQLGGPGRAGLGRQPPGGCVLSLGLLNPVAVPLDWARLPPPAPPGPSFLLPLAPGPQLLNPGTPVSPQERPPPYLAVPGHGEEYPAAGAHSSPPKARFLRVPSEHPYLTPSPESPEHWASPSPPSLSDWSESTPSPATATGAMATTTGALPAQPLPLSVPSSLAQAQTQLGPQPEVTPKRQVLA
Chain of Torsin-1A-interacting protein 2 (Homo sapiens) (Q8NFQ8 whole entry, looked up): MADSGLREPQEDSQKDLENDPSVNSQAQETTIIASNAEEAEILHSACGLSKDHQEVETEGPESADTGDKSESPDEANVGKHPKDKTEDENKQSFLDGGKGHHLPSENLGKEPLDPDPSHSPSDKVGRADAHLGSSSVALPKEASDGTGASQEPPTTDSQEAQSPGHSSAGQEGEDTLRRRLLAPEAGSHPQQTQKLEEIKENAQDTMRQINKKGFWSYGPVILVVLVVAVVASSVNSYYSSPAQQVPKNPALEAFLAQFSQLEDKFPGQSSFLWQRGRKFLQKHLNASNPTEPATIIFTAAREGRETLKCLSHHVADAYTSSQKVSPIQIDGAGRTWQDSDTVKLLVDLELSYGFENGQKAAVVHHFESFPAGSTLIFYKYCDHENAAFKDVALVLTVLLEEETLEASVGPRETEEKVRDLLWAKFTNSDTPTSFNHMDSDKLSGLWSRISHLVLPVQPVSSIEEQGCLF

On to `CC(C)(C)OC(=O)CC[C@]1(C(=O)O)N=C(c2ccc(OCCCO)cc2)O[C@H]1c1ccccc1`, for which the composite z-score is -0.147 in assay [1]; 2.2 in assay [5]; -0.0226 in [7]; -0.0257 in assay [8]; 0.154 in [9]; -0.0485 in assay [10]. Also, the z-score was -0.627 (inactive) in assay [2], -0.573 (inactive) in assay [3], -1.97 (inactive) in assay [4] and 0.461 (inactive) in [6].

Take `CN(C)CCCNC(=O)[C@@H]1c2ccccc2C(=O)N(CC23CC4CC(CC(C4)C2)C3)[C@H]1c1ccc(CO)cc1`: the composite z-score in assay [1] was 1.53; in assay [5], 3.24; in assay [7], -0.227; in [8] it was 0.954; in [9], 1.05; in [10], -0.0801. Also, the z-score is -0.0129 (inactive) in [2], -7.98 (inactive) in assay [3], -2.06 (inactive) in assay [4] and 0.583 (inactive) in assay [6].

On to `COCCOC(=O)N1C(=O)[C@@]2(c3ccccc31)[C@H](c1ccc(OCCO)cc1)N1[C@H](c3ccccc3)[C@H](c3ccccc3)OC(=O)[C@H]1[C@@H]2C(=O)Nc1nc2ccccc2s1`, for which the composite z-score in [1] is 1.45; in [5], 3.13; in assay [7], 0.0305; in [8], 0.396; in assay [9] it was 1.13; in assay [10], -0.0039. The z-score was 0.405 (inactive) in assay [2], 0.371 (inactive) in assay [3], 2.33 (inactive) in assay [4] and 1.16 (inactive) in assay [6].

In the case of `COc1ccc([Si](C)(C)[C@H]2[C@H](CCn3cc([C@H](O)c4ccccc4)nn3)O[C@@]3(C(=O)N(Cc4ccc(N5CCOC5=O)cc4)c4ccccc43)[C@@H]2C)cc1`, the composite z-score is -0.562 in [1]; -0.241 in [5]; -0.0713 in assay [7]; -1.49 in [8]; -0.865 in assay [9]; -0.227 in assay [10]. Besides, the z-score in [2] was 1.75 (inactive); in [3], 1.78 (inactive); in assay [4], 3.45 (inactive); in assay [6] it was 0.28 (inactive).

Turning to `CCCCC(=C=CC[C@@H](O)c1ccc(OCCO)cc1)C[C@@H](O)COCc1ccccc1`, the composite z-score in assay [1] is 0.989; in [5] it was 0.146; in [7] it was -0.166; in assay [8], 1.14; in assay [9], -0.198; in assay [10], -0.18. Besides, the z-score was -1.24 (inactive) in [2], -2.39 (inactive) in [3], -1.07 (inactive) in assay [4] and 1.69 (inactive) in assay [6].

`COc1ccc(NN2C(C(O)c3ccccn3)C=CC3C(=O)N(C4CCCCC4)C(=O)C32)cc1` (stereo not given): the composite z-score in [1] came out at 1.56; in [5] it was 3.26; in assay [7], 0.282; in assay [8], 0.05; in assay [9], 1.05; in [10], 0.134. Further, the z-score in assay [2] is -0.199 (inactive); in assay [3], -0.121 (inactive); in assay [4], 0.151 (inactive); in [6] it was 0.265 (inactive).

`NC(=O)N1C(=O)C2C(C1=O)C1C=C(CCCO)C2C(c2cccs2)N1Cc1cc2c(cc1Br)OCO2` (stereo not given): the composite z-score in assay [1] was 0.0811; in assay [5] it was 1.84; in [7], -0.0362; in assay [8], 0.0233; in assay [9], 0.508; in [10], -0.0978. Moreover, the z-score in [2] was -1.75 (inactive); in assay [3], -0.498 (inactive); in assay [4], -1.79 (inactive); in assay [6] it was 0.263 (inactive).

With `CCN(CC)c1ccc(N2CC=CC34O[C@@H]5/C=C\CCC(C)OC(=O)C5[C@H]3C(=O)N(CCO)[C@@H]4C2=O)cc1` (stereo not given in full), the composite z-score in assay [1] is 1.2; in assay [5] it was 3.17; in [7], -0.134; in assay [8], -0.563; in assay [9], 0.0541; in assay [10] it was -0.203. For the same compound, the z-score in assay [2] is -1.27 (inactive); in [3], -2.02 (inactive); in assay [4], -0.806 (inactive); in assay [6] it was 0.565 (inactive).

On to `C=C(/C(=C/C[C@@H](OC(=O)c1ccncc1)c1ccccc1OCCO)c1cc(C(=O)OC)ccc1OC)C(C)C`, for which the composite z-score in assay [1] is 1.56; in assay [5], 3.07; in assay [7], -0.0155; in assay [8], 0.88; in [9], 1.01; in assay [10], -0.0353. Moreover, the z-score in assay [2] is 0.381 (inactive); in assay [3], -0.633 (inactive); in assay [4], -0.338 (inactive); in assay [6], 0.616 (inactive).

As for `CN(C)C(=O)[C@@]1(Cc2ccccc2N=[N+]=[N-])COC(c2ccc(OCCCO)cc2)=N1`, the composite z-score in [1] came to 1.37; in assay [5], 3.33; in assay [7] it was 0.072; in assay [8], 0.577; in assay [9] it was 0.481; in assay [10], 0.553. Also, the z-score is -1.85 (inactive) in [2], -7.64 (inactive) in assay [3], 0.337 (inactive) in [4] and 1.84 (inactive) in [6].

Turning to `COC(=O)[C@]1(CCS(=O)(=O)c2ccccc2)N=C(c2ccc(OCCCO)cc2)O[C@@H]1c1ccccc1CN=[N+]=[N-]`, the composite z-score in assay [1] was 1.54; in assay [5], 3.09; in assay [7], 0.0956; in assay [8] it was 0.839; in [9], 0.941; in assay [10] it was -0.0972. Also, the z-score in assay [2] was 1.6 (inactive); in assay [3] it was 1.13 (inactive); in [4] it was 37 (active); in assay [6], -0.33 (inactive).

Take `CCOC(=O)C[C@H]1[C@H](OC(=O)c2ccccc2-c2ccccc2)[C@@H](NC(=O)CC(C)C)c2cc(OCCCO)ccc2N1C(=O)c1ccc2ccccc2n1`: the composite z-score in assay [1] is 0.0508; in [5], 1.19; in assay [7] it was -0.158; in [8] it was 0.219; in assay [9], -0.0063; in [10], 0.0111. The z-score in assay [2] is -0.0014 (inactive); in assay [3], -0.0812 (inactive); in [4] it was 0.116 (inactive); in [6], -0.64 (inactive).

Take `O=C1O[C@@H](c2ccccc2)[C@@H](c2ccccc2)N2[C@@H](c3ccc(O)cc3)[C@]3(C(=O)Nc4ccc(C#CC5=CCCCC5)cc43)[C@@H](C(=O)N3CCN(c4ncccn4)CC3)[C@H]12`: the composite z-score in assay [1] is 1.55; in assay [5], 3.12; in [7], 0.517; in assay [8], 1.86; in [9] it was 1.15; in assay [10], -0.115. Also, the z-score in assay [2] was 0.922 (inactive); in assay [3] it was 0.487 (inactive); in assay [4] it was 0.566 (inactive); in [6] it was 1.62 (inactive).

For the origin of these results see PubChem BioAssay.
